Results filed as inconclusive are left out. Activity calls are given as the source filed them.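 Rule for the calls, unless noted: active = viability at or under a set limit in both replicates, limit being median viability minus 3 SD (cut at about 48% in these data, passing the limit was not always enough); inconclusive = at or under the limit in just one replicate; inactive = at or above the limit in both replicates.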

Assay [1] is described as follows: reducers of endogenous Her2 protein level, primary screen, SKBR3 breast tumor cells, AlphaScreen, ATP viability (AID 461;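 active = Her2 level under about 52% in both replicate screens, with viability over 70% of control, limit read from the data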;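 for Her2 level: lower value means less Her2 protein in the cells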;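 for viability: percent of carrier control wells set as 100% viability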). The settings on record: 18-24 h, measured here: SKBR3 viability, ATP luminescence, at 10 µM.
Assay [2] has as its target Receptor tyrosine-protein kinase erbB-2 (Homo sapiens) (UniProt P04626). Described as above. The following applies: 18-24 h, at 10 µM, stronger effect = lower value.
A short description of assay [3]: SK-BR-3 cell growth inhibitors, pilot screen, 24 h, human (AID 572;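 active = viability at or below 10% of carrier control in both of two separate runs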;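 note: compound exposure lasted between 18 and 24 h rather than exactly 24 h; 100% = carrier-treated control wells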). The following applies: SK-BR-3 viability, CellTiter-Glo luminescence, at 10 µM, stronger effect = lower value.
Assay [4] in a line: HUVEC growth inhibition – cell-based, human, primary screen (AID 575;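 active = viability at or below 30% in both replicate assays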;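 note: 100% = median of untreated cell wells with 0.1% DMSO on each plate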). The following applies: HUVEC proliferation, CellTiter-Glo luminescence, 72 h; at 10 µM; stronger effect = lower value.
A short description of assay [5]: growth inhibitors of H69AR lung tumor, primary screen, human, duplicate replicates (AID 580).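 Note: 100% = mean luminescence of untreated wells and 0% = no signal.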 The following applies: H69AR lung tumor cells viability, ATP luminescence, 72 h; at 10 µM; stronger effect = lower value.
A short description of assay [6]: reversal of MRP1-mediated doxorubicin resistance, pilot screen, H69AR cells, doxorubicin co-treatment (AID 601;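 active = viability loss from added drug above about 55%, and viability with drug at most 40%, in both replicates, limit read from the data, passing the limit was not always enough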). The following applies: CellTiter-Glo, 72 h, at 10 µM; for differential viability (reversal): stronger effect = higher value.
Assay [7] is described as follows: 384-well plate pilot, post-Golgi transport modulator project, inhibition of yeast transport mutant growth (AID 636; in the data active = inhibition above about 31%). The following applies: absorbance 615 nm, about 18 h, stronger effect = higher value.
The nature of assay [8]: growth suppression of yeast trafficking mutant, preliminary HTS, modulators of trafficking downstream of Golgi apparatus project, 1536-format plate, OD 615 nm (AID 637; in the data active = inhibition above about 30%). The settings on record: yeast transport mutant growth, absorbance 615 nm, 18 h; stronger effect = higher value.
Assay [9] in a line: OD615 S. cerevisiae growth inhibition, permissive medium, pilot counter-assay, permissive growth control for S. cerevisiae lifespan shortening project (AID 705;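 active = growth inhibition above 25% in both replicates, a cutoff set 3 SD above the mean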). The following applies: OD615, 24 h, at 10 µM, stronger effect = higher value.
The nature of assay [10]: Restrictive medium S. cerevisiae growth inhibition, OD615, pilot screen of yeast lifespan reduction project, restrictive growth control (AID 706;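 active = growth inhibition above a set limit, 3 SD over mean compound inhibition, in both replicates, cut at about 43% in these data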;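 note: modified DeaD lifespan yeast strain shifted to restrictive glucose medium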). The settings on record: OD615, 48 h, at 10 µM, stronger effect = higher value.
A short description of assay [11]: viability gain of MRP-1-high H69AR cells under doxorubicin, pilot screen, MRP-1 activator project, CellTiter-Glo, duplicate (AID 807;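 active = viability increase at or above a cutoff of the median across tested compounds plus 3 SD, cut at about 8.5% in these data, passing the limit was not always enough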;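 note: compound pretreatment 18-22 h then 72 h combined with doxorubicin; 0% = doxorubicin alone and 100% = vehicle without doxorubicin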). The following applies: H69AR viability with doxorubicin, CellTiter-Glo luminescence; at 10 µM; stronger effect = higher value.
A short description of assay [12]: growth suppression of beta-catenin knockout HCT116, pilot screen, human colon tumor cells (AID 823;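 active = cell viability at or below a set limit in both duplicate runs, the limit being the all-compound median minus 4 SD, cut at about 23% in these data, passing the limit was not always enough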;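 note: 0% = wells killed by 20 µM Hyamine and 100% = untreated DMSO cell wells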). The following applies: CellTiter-Glo, 60 h, at 10 µM, stronger effect = lower value.
Assay [13] in a line: growth suppression of PTEN-deleted HCT116, pilot screen, cell-based, HCT116 clonal line, CellTiter-Glo (AID 824;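 active = viability at or below 27.92% in each of two runs, the all-compound median minus 4 SD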;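 note: 0% = 20 µM Hyamine control and 100% = vehicle cell control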). The settings on record: 60 h, at 10 µM, stronger effect = lower value.
Assay [14] in a line: inhibitors of the yeast RAM network, pilot screen, dse1pr::URA3 reporter, 5-FOA selection (AID 869;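 active = inhibition over a set limit, the all-compound mean plus 3 SD, in both replicate runs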;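 note: 0% = DMSO wells with no growth and 100% = 10 µM 1-NA-PP1 with full growth; RAM network block rescues cells from 5-FOA so hits raise OD615 growth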). The following applies: S. cerevisiae dse1pr::URA3 5-FOA growth, OD615, 2 d; at 10 µM; stronger effect = higher value; strain carries analog-sensitive mutant Cbk1 kinase.
A short description of assay [15]: RAM signaling pathway blockade in yeast – S. cerevisiae, Pdr1DBD-CYC8 efflux-inhibited sensitized strain, primary screen (AID 1298;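 active = RAM network inhibition above 8.4% in each of two replicates, 3 SD over the compound average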;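 note: 0% = DMSO untreated cells without growth and 100% = 10 µM 1-NA-PP1 full growth; higher means more yeast growth rescued from 5-FOA killing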). The settings on record: S. cerevisiae cbk1-as DSE1-URA3 strain, 5-FOA growth OD615, 2 d; at 50 µM; stronger effect = higher value.
Setting [16] is: H69AR cells + 2 uM doxorubicin, measured here: viability with 2 uM doxorubicin, stronger effect = lower value.
Where [17] appears, read: H69AR cells, compound alone cytotoxicity.

Receptor tyrosine-protein kinase erbB-2 (Homo sapiens), sequence (P04626 whole entry, looked up): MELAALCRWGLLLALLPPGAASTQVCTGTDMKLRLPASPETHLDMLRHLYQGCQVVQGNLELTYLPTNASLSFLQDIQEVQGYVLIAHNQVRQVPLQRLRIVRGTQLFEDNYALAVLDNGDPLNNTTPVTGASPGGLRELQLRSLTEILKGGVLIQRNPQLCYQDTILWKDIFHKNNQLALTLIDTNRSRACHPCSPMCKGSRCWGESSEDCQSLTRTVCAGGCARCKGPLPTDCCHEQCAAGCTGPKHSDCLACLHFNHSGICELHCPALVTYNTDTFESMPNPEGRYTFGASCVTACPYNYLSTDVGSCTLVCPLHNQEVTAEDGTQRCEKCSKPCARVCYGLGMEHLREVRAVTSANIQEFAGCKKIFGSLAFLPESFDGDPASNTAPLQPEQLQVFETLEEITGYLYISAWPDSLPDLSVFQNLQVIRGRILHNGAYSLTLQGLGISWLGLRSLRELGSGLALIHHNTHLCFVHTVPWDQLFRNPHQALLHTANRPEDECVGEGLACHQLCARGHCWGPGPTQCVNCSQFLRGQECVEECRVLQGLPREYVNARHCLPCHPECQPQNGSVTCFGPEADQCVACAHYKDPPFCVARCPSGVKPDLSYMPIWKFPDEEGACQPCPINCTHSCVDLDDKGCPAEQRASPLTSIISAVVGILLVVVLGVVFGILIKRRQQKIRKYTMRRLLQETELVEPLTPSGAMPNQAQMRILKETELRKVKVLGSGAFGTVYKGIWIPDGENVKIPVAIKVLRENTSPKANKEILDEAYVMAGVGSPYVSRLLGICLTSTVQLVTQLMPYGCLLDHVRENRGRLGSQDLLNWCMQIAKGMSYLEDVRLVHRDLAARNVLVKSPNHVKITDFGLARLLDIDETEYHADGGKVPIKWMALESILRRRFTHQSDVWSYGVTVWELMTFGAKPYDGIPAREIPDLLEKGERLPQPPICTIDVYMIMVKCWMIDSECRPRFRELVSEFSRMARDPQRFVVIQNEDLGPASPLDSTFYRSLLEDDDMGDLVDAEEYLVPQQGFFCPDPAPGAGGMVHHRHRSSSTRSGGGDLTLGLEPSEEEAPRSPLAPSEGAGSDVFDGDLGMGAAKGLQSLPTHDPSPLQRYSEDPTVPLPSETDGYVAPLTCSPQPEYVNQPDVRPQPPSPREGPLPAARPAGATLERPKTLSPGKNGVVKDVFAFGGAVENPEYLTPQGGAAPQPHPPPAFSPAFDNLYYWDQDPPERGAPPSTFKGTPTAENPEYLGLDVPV

As to `CSc1nc2c(c(=O)n1C)SC(C)C2` (stereo not given), the viability in [1] was 97%; in assay [3], 97% (inactive); in assay [4] it was 103% (inactive); in assay [5], 90.8% (inactive); in assay [6] (setting [16]) it was 95.4%; in assay [6] (setting [17]), 90.8%. For the same compound, the figures for the viability in assay [12] and in [13] were 103% (inactive) and 93.5% (inactive), respectively. The Her2 level in assay [2] is 92.5% (inactive). The differential viability (reversal) in assay [6] (H69AR cells + 2 uM doxorubicin) is -4.56% (inactive). Also, the figures for the inhibition in assay [7], in assay [8] and in assay [14] were -5.87% (inactive), -1.67% (inactive) and 1.56% (inactive), respectively. In addition, the growth inhibition in assay [9] is -6.38% (inactive); in assay [10], -10.4% (inactive). Besides, the viability increase in assay [11] was -2.62% (inactive). Besides, the RAM network inhibition in [15] is 5.01% (inactive).
Turning to `CCOC(=O)CSc1nnc(Cn2c(=O)sc3ccccc32)n1C`, the viability in assay [1] is 96%; in [3] it was 96% (inactive); in [4] it was 87% (inactive); in assay [5], 96.7% (inactive); in assay [6] (setting [16]), 85.5%; in assay [6] (setting [17]), 96.7%. For the same compound, the viability is 107% (inactive) in [12] and 106% (inactive) in [13]. Also, in [2], the Her2 level was 94% (inactive). Moreover, the differential viability (reversal) in assay [6] (H69AR cells + 2 uM doxorubicin) is 11.1% (inactive). Moreover, the inhibition in assay [7] was 3.33% (inactive); in assay [8], -2.5% (inactive); in assay [14], 0.27% (inactive). Further, the results for the growth inhibition in [9] and in assay [10] were 1.56% (inactive) and 7.89% (inactive), respectively. In [11], the viability increase was 1.76% (inactive). The RAM network inhibition in [15] was 3.51% (inactive).
With `CCOCC(=O)Nc1nc2c(s1)C(=O)CC(C)(C)C2`, the viability in assay [1] is 80.5%; in assay [3], 80.5% (inactive); in assay [4], 97% (inactive); in assay [5] it was 83.7% (inactive); in assay [6] (setting [16]) it was 90.3%; in [6] (setting [17]) it was 83.7%. For the same compound, the viability in assay [12] was 97.3% (inactive); in assay [13], 93% (inactive). For the same compound, the Her2 level in assay [2] is 108% (inactive). The differential viability (reversal) in assay [6] (H69AR cells + 2 uM doxorubicin) is -6.59% (inactive). For the same compound, the inhibition is -7.73% (inactive) in [7], 1.5% (inactive) in assay [8] and 2.79% (inactive) in [14]. In addition, the growth inhibition was -16.7% (inactive) in assay [9] and -21% (inactive) in assay [10]. Besides, in assay [11], the viability increase was -2.68% (inactive). Besides, the RAM network inhibition in [15] was 0.05% (inactive).
In the case of `CCC(=O)N1CCN(c2nc(-c3ccccc3)c3c(c2C#N)CCCC3)CC1`, the viability in assay [1] was 105%; in assay [3], 105% (inactive); in assay [4] it was 97.2% (inactive); in [5] it was 156% (inactive); in assay [6] (setting [16]), 84%; in assay [6] (setting [17]), 156%. The viability in [12] is 75.8% (inactive); in assay [13] it was 73.1% (inactive). For the same compound, in assay [2], the Her2 level was 93% (inactive). Also, the differential viability (reversal) in assay [6] (H69AR cells + 2 uM doxorubicin) was 72.2% (inactive). Besides, the inhibition in [7] is -8.24% (inactive); in assay [8], 4.59% (inactive); in assay [14] it was 0.35% (inactive). Further, the growth inhibition in [9] is -2.54% (inactive); in assay [10], -4.34% (inactive). In addition, the viability increase in assay [11] was -5.2% (inactive). Moreover, the RAM network inhibition in [15] is 2.27% (inactive).
Take `CC1(C)CC(=O)c2cnc(NC(=O)Cc3ccc(Cl)cc3)nc2C1`: the viability in [1] is 71.5%; in assay [3], 71.5% (inactive); in assay [4], 96.2% (inactive); in assay [5] it was 100% (inactive); in assay [6] (setting [16]), 89.6%; in [6] (setting [17]) it was 100%. Besides, the viability in assay [12] was 94.4% (inactive); in assay [13], 90.6% (inactive). In addition, the Her2 level in [2] was 96.5% (inactive). Moreover, the differential viability (reversal) in assay [6] (H69AR cells + 2 uM doxorubicin) was 10.6% (inactive). The inhibition is -9.46% (inactive) in [7], -0.98% (inactive) in [8] and 2.17% (inactive) in assay [14]. In addition, the growth inhibition in assay [9] is -5.41% (inactive); in [10], -16.6% (inactive). The viability increase in assay [11] is 2.03% (inactive). Further, the RAM network inhibition in assay [15] is 5.3% (inactive).
On to `O=C(c1ccc(CSCc2ccccc2F)o1)N1CCN(c2ccc(N3CCOCC3)nn2)CC1`, for which the viability in [1] was 84.5%; in assay [3], 84.5% (inactive); in [4], 54.7% (inactive); in assay [5], 79.7% (inactive); in assay [6] (setting [16]), 85%; in assay [6] (setting [17]) it was 79.7%. The viability is 83.6% (inactive) in [12] and 89.7% (inactive) in [13]. In [2], the Her2 level was 76% (inactive). Moreover, the differential viability (reversal) in assay [6] (H69AR cells + 2 uM doxorubicin) is -5.4% (inactive). Moreover, the inhibition in [7] is 0.9% (inactive); in assay [8] it was -0.17% (inactive); in [14], 1.54% (inactive). Further, the growth inhibition in [9] was 1.75% (inactive); in [10] it was 17.4% (inactive). For the same compound, in [11], the viability increase was -4.06% (inactive). Moreover, in [15], the RAM network inhibition is 2.93% (inactive).
In the case of `CN1CCN(CCCNC(=O)Cn2ncc3c4ccccc4n(C)c3c2=O)CC1`, the viability in assay [1] is 84%; in assay [3], 84% (inactive); in [4] it was 82.7% (inactive); in [5] it was 86% (inactive); in [6] (setting [16]), 94.1%; in [6] (setting [17]), 86%. Besides, the viability in assay [12] was 92.9% (inactive); in assay [13] it was 100% (inactive). The Her2 level in [2] is 129% (inactive). Also, in [6] (H69AR cells + 2 uM doxorubicin), the differential viability (reversal) was -8.1% (inactive). The inhibition is 1.15% (inactive) in assay [7], 10.8% (inactive) in [8] and 3.37% (inactive) in assay [14]. Besides, the growth inhibition in assay [9] was -16.9% (inactive); in assay [10] it was -28.7% (inactive). In addition, the viability increase in [11] is -1.44% (inactive). Further, in assay [15], the RAM network inhibition was 4.04% (inactive).
As for `O=C(Cn1cc2c(n1)CCCCC2)N1CCc2ccccc21`, the viability is 85.5% in [1]; 85.5% (inactive) in assay [3]; 67.6% (inactive) in [4]; 87.8% (inactive) in assay [5]; 91.8% in [6] (setting [16]); 87.8% in assay [6] (setting [17]). Further, the viability in assay [12] was 66.4% (inactive); in assay [13] it was 81% (inactive). Moreover, the Her2 level in [2] is 95.5% (inactive). For the same compound, the differential viability (reversal) in assay [6] (H69AR cells + 2 uM doxorubicin) is -3.99% (inactive). Further, the inhibition in [7] is -1.33% (inactive); in assay [8] it was -7.87% (inactive); in [14], 2.15% (inactive). Also, the growth inhibition in assay [9] is -4.03% (inactive); in assay [10], -4.38% (inactive). Moreover, in assay [11], the viability increase was -2.66% (inactive). Besides, in assay [15], the RAM network inhibition was 1.83% (inactive).
As to `COc1ccc(C2CC(c3ccc(Cl)cc3Cl)n3nc(N)nc3N2)cc1` (stereo not given), the viability in assay [1] is 95%; in [3], 95% (inactive); in assay [4] it was 79.8% (inactive); in assay [5] it was 90.4% (inactive); in assay [6] (setting [16]), 91.1%; in assay [6] (setting [17]), 90.4%. The viability in [12] is 90.9% (inactive); in assay [13], 91.3% (inactive). In addition, the Her2 level in assay [2] is 93.5% (inactive). For the same compound, the differential viability (reversal) in [6] (H69AR cells + 2 uM doxorubicin) was -0.635% (inactive). In addition, the inhibition in [7] was 0.64% (inactive); in assay [8], 3.67% (inactive); in assay [14], 1.59% (inactive). The growth inhibition is 7.35% (inactive) in [9] and 25.7% (inactive) in [10]. In [11], the viability increase is 3.63% (inactive). Moreover, the RAM network inhibition in [15] is 4.26% (inactive).
Turning to `CC(=O)NCc1nc2ccccc2n1C(C)C`, the viability is 104% in assay [1]; 104% (inactive) in [3]; 84.2% (inactive) in assay [4]; 92.3% (inactive) in [5]; 82.3% in assay [6] (setting [16]); 92.3% in [6] (setting [17]). Also, the figures for the viability in [12] and in [13] were 105% (inactive) and 95.5% (inactive), respectively. The Her2 level in [2] was 108% (inactive). Further, in [6] (H69AR cells + 2 uM doxorubicin), the differential viability (reversal) is 10% (inactive). In addition, the inhibition in [7] was -4.93% (inactive); in [8] it was -4.83% (inactive); in [14], 0.84% (inactive). For the same compound, the growth inhibition in assay [9] was -13.7% (inactive); in assay [10], -29.9% (inactive). For the same compound, the viability increase in [11] was -0.81% (inactive). For the same compound, the RAM network inhibition in assay [15] is 3.6% (inactive).

For the origin of these results see PubChem BioAssay.
